Source: PubChem BioAssay
Calls of active or inactive are those of the source.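 How the source made its calls: active means inhibition above the hit cutoff set in the earlier primary screen (cut at about 27% in these data); inactive means the rest.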

What follows are compounds tested against Protein phosphatase methylesterase 1 (Homo sapiens) (UniProt Q9Y570) (assay: human PME-1 methylesterase inhibition confirmation – biochemical, fluorescence polarization, FP-Rh probe, triplicate (AID 2171;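 further: 0% = enzyme with DMSO and 100% = wells lacking PME-1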)). Details: recombinant PME-1, FP-Rh probe fluorescence polarization; at 5.9 µM; stronger effect = higher value.
Chain of Protein phosphatase methylesterase 1 (Homo sapiens) (Q9Y570 whole entry, looked up): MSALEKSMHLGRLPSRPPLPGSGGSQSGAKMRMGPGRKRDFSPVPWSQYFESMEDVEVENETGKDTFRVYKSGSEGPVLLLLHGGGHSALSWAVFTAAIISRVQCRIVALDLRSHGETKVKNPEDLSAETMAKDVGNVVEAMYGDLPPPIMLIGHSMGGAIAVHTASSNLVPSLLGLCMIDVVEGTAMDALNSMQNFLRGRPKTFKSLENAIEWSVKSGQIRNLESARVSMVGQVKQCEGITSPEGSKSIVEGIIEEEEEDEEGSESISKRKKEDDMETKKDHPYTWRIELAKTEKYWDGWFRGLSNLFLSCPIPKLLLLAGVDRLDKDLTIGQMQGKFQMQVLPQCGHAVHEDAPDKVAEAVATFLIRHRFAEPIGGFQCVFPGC

inhibition, inactive:
COc1ccc(C2CC(c3ccc(OC)c(OC)c3)=NN2S(C)(=O)=O)cc1 (stereo not given) 22.9%
CC(C)(C)c1ccc(NC(=O)C2=CC=CN3CCS(=O)(=O)N=C23)cc1 9.34%
O=C1C(CSCc2ccccc2)NC(=S)N1c1ccccc1 (stereo not given) 5.6%
C=CCn1c(NS(=O)(=O)c2ccccc2)c(S(=O)(=O)c2ccc(C)cc2)c2nc3ccccc3nc21 8.89%
COc1ccc(/C=N/Nc2cc(C)nc3ccc(Br)cc23)cc1 12.9%
Cn1c2ccccc2c2cc(/C=N/NC(=O)c3ccc(N)cc3)ccc21 19.7%
Oc1ccc(N=Cc2ccc(-c3cccs3)s2)cc1 23.3%
O=S(=O)(c1cccs1)N1CN(Cc2ccco2)c2nc3ccccc3nc21 13.4%
Cc1nn(-c2ccccc2)c2ncc(C(=O)c3cc(Cl)ccc3O)cc12 -5.34%
O=C(c1ccccc1F)N1CCN(Cc2nc3sc4c(c3c(=O)[nH]2)CCCC4)CC1 19.9%
O=C(O)CSc1cc(NS(=O)(=O)c2ccc(Cl)cc2)c2ccccc2c1O 14.2%
O=C1C2=C(Nc3ccccc3SC2c2ccco2)c2ccccc21 (stereo not given) 5.92%
CC(=O)Cc1cc(O)c2ccccc2c1OC(=O)c1ccc(Br)cc1 24.8%
Cn1c2ccccc2c2cc(/C=N/NC(=O)c3ccc(O)cc3O)ccc21 23%
Cn1c(=O)c2c(nc(CN3CCN(C(c4ccccc4)c4ccccc4)CC3)n2CCCO)n(C)c1=O 23.8%
CC1=NC(=O)C(N=Nc2cccc(O)c2)N1c1ccccc1 (stereo not given) 24.1%
O=C(CSc1c(F)c(F)cc(F)c1F)Nc1ccc(C2SCCS2)cc1 5.01%
Cc1ccc2nsnc2c1NS(=O)(=O)c1c(C)ccc2nsnc12 22.3%
CCNc1cc(O)ccc1C 2.02%
N#CCC(=O)Nc1ccc(C(=O)OCc2ccccc2Oc2ccccc2)cc1 -74.3%

inhibition, active:
Cc1ccc(S(=O)(=O)/N=C2/C=C(Sc3ncn[nH]3)C(=O)c3ccccc32)c(C)c1 49.6%
Fc1cccc2sc(Nc3nnc(-c4ccccc4)o3)nc12 33%
O=C(N/N=C/c1sc(N2CCOCC2)nc1-c1ccccc1)c1ccccc1O 51.2%
CCCn1c(CCC(=O)Nc2ccccc2Cc2ccccc2)nc2cc(S(=O)(=O)N3CCOCC3)ccc21 45.4%
CCOc1ccc(NC(=S)NNc2ccnc3cc(Cl)ccc23)cc1 28.3%
COc1ccccc1NS(=O)(=O)c1cccc(-n2c(O)c(C=Nc3ccccc3C(=O)O)c3ccccc3c2=O)c1 85.7%
O=C(O)c1cccc(-c2ccc(/C=N/Nc3ccc([N+](=O)[O-])cc3)o2)c1 31.7%
Cc1ccc(NC(=S)NNc2ccc([N+](=O)[O-])cc2S(=O)(=O)Nc2ccccc2C(=O)O)cc1C 60.2%
CC1Oc2ccccc2C=C1/C=N/Nc1ccc(C(=O)O)cc1 (stereo not given) 34.8%
COc1ccccc1NC(=O)c1sc2nc(-c3ccco3)ccc2c1N 71.6%
O=C(O)/C(CC(=O)c1ccc(Cl)cc1)=N/Nc1ccc([N+](=O)[O-])cc1[N+](=O)[O-] 42.7%
CCNc1c2c3c(cccc3n(C)c1=O)C(=O)c1ccccc1-2 80.2%
O=[N+]([O-])c1ccc(C2Nc3cccc4cccc(c34)N2)cc1 35.9%
O=C1c2ccccc2-c2onc3ccc(NCCCn4ccnc4)c1c23 163%
Cc1ccc(Nc2nnc(SCC(=O)c3ccc(O)cc3O)s2)cc1 40.8%
Cc1c2cc(O)c(=O)cc-2oc2cc(O)c(O)cc12 143%
COc1ccc(/C=N/Nc2cc(C)nc(-n3nc(C)cc3C)n2)c(OC)c1 41.6%
COc1cc2c(cc1OC)C(c1cc(Br)ccc1F)N(C(=O)CCl)CC2 (stereo not given) 51.5%
CCc1ccc(S(=O)(=O)/N=C2\C=C(Nc3ccc(C(=O)O)cc3)C(=O)c3ccccc32)cc1 33.3%
O=S(=O)(Nc1cc2nc3ccccc3nc2n1Cc1ccccc1)c1ccc(Cl)cc1 42.4%
